# Screening data: PubChem, Sanford-Burnham Center for Chemical Genomics
# Shown are actives, neighbours in structure and some others; about 31% of the full set was active somewhere.
# CYP2C19 inhib = inhibitors of human CYP2C19; P33261; CYP2C19 Supersomes, luciferin-H EGE luminescence, 30 min; inhibition, % at 5 µM; 96,000 tested, 21% active;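 active = CYP2C19 inhibition above a set limit at 5 µM in the primary screen, cut at about 50% in these data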
# CYP2C9 inhib = blocks human cytochrome P450 2C9 | 96,000 tested, 20% active | inhibition, % at 5 µM | CYP2C9 Supersomes, luciferin-H conversion, luminescence | AID 777 | P11712;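 active = blocking of liver enzyme CYP2C9 beyond about 50% at 5 µM, limit read from the data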
# CYP2C9 act = activators of human CYP2C9; P11712; recombinant CYP2C9, luciferin-H conversion, luminescence; stronger effect = higher value; factor 1 = untreated enzyme, 0 = blocked; activation factor at 5 µM; 96,000 tested, 1.4% active;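 active = activation factor of 2 or more for CYP2C9 at a 5 µM dose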
# CYP2C19 activ = increases human CYP2C19 enzyme activity; P33261; recombinant CYP2C19, luciferin-H EGE luminescence; stronger effect = higher value; 0 = fully inhibited enzyme, 1 = untreated enzyme; activation factor at 5 µM; 96,000 tested, under 10 active; AID 1025;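 active = activation factor of at least 2 at 5 µM in the primary screen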
# PLAP activator = human PLAP activation | activation fold at 20 µM | 96,000 tested, 1.2% active | AID 696 | purified PLAP enzyme, luminescent substrate read-out; stronger effect = higher value; in the data active = activation fold above about 2
# Target sequence (P05187 whole entry, looked up): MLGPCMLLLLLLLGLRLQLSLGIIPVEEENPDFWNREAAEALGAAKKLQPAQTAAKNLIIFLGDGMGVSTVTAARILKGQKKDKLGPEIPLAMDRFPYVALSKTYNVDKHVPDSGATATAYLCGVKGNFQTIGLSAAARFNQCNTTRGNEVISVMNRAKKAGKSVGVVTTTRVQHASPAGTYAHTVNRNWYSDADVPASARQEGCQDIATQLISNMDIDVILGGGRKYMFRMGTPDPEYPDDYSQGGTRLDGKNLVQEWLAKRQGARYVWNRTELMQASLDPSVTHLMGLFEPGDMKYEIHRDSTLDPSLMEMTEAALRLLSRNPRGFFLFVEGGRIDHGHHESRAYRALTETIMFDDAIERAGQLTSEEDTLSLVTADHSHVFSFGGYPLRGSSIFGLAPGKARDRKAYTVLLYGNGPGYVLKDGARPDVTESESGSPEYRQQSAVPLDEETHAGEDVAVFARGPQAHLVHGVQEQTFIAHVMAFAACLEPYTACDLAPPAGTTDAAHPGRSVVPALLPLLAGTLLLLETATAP
# A number is an active result; n = inactive; x = no result shown.
SMILES,CYP2C19 inhib,CYP2C9 inhib,CYP2C9 act,CYP2C19 activ,PLAP activator
Cc1ncsc1C(=O)N1N=C2/C(=C/c3ccc(N4CCOCC4)cc3)CCCC2C1c1ccc(N2CCOCC2)cc1 (configuration not stated),n,n,n,n,n
CCOc1cc(CNc2ccc(N(C)C)cc2)cc(Br)c1OCC(=O)NC(C)(C)C,96,96,n,n,n
O=C(Nc1ccc2c(c1)OCO2)N1CCN(C/C=C/c2ccccc2)CC1,n,n,n,n,n
CCN1CCN(c2nc(-c3ccncc3)nc3ccccc23)CC1,51,n,n,n,n
O=C(NC1CC1)C1CCN(c2ncnc3c2sc2cccc(F)c23)CC1,61,73,n,n,n
COc1ccc(-c2nnc(COc3ccc4ccccc4c3)o2)cc1OC,n,n,n,n,n
Cc1cc(Nc2nc3ccccc3nc2Cl)n(-c2ccc([N+](=O)[O-])cc2)n1,n,n,n,n,n
O=C(Nc1cccc(Cl)c1)N(CCCN1CCOCC1)Cc1ccccc1F,n,65.0,n,n,n
O=S(=O)(NC1=NCCCCC1)c1cccs1,n,n,n,n,n
CCOc1ccc(C(CCc2ccccc2)NC(=O)c2ccccc2F)cc1OCC (configuration not stated),77,78,n,n,n
O=C(c1cccs1)N1CCN(c2ncccn2)CC1,n,n,n,n,n
Cc1nc(C(=O)Nc2ccc(Cl)cc2Cl)nn1-c1cc(OC(C)C)c(Cl)cc1Cl,n,58,n,n,n
Cn1c(=O)c2c(nc(NCc3ccco3)n2CCc2ccccc2)n(C)c1=O,n,n,n,n,n
Cc1oc(-c2ccccc2Cl)nc1CSCC(=O)N1CCCC1,93,n,n,n,n
CCOC(=O)c1cc(C)n(S(=O)(=O)c2ccc(C)cc2)c1C,n,n,n,n,n
COC(=O)c1cccc(NC(=O)C2COc3ccccc3O2)c1 (configuration not stated),67,60,n,n,n
Cc1nnc(Oc2ccccc2F)c2ccccc12,n,n,n,n,n
O=C(NCc1cn(-c2ccccc2)nc1-c1ccccc1)c1cc([N+](=O)[O-])cc([N+](=O)[O-])c1,n,67.4,n,n,n
COc1cccc(S(=O)(=O)N2CCN(c3ccccc3F)CC2)c1,74,67,n,n,n
O=C(c1ccc(Cl)cc1Cl)c1ncc(C(F)(F)F)cc1Cl,53,n,n,n,n
CCCCOc1ccccc1NC(=O)c1ccco1,52,n,n,n,n
O=S(=O)(c1ccc(Cl)cc1)N1CCCC1c1nc(-c2cccc(Cl)c2)no1 (configuration not stated),n,n,n,n,n
O=C(NC1CCCCC1)NC1(C(=O)NCCCN2CCOCC2)CCCCC1,n,n,n,n,n
CCOc1ccc(C(=O)Nc2c3c(nn2-c2cccc(C)c2C)CS(=O)C3)cc1 (configuration not stated),n,n,n,n,n
CC(=O)N1N=C(c2ccncc2)OC12CCCCC2,88,55,n,n,n
SMILES,CYP2C19 inhib,CYP2C9 inhib,CYP2C9 act,CYP2C19 activ,PLAP activator
CO/N=C(\c1nonc1N)N1CCN(c2ccc(Cl)cc2[N+](=O)[O-])CC1,77,76,n,n,n
CCCNC(=O)CN(c1ccc(F)cc1)S(=O)(=O)c1ccc2c(c1)OCCO2,81.2,85.0,n,n,n
O=C(CN1C(=O)c2ccccc2C1=O)N1CCN(c2ccccn2)CC1,n,n,n,n,n
O=C(Cc1ccccc1)CC1(O)C(=O)Nc2ccccc21 (configuration not stated),n,n,n,n,n
Cc1occc1-c1nnc(SCC(=O)N2CCOCC2)n1CCc1ccccc1,n,n,n,n,n
COc1cc(C2NC(=O)c3ccccc3O2)cc(OC)c1OC (configuration not stated),94.0,n,n,n,n
COCCNC(=O)COc1cc(=O)n(C)c2ccccc12,n,n,n,n,n
COc1ccccc1-c1cc(C(=O)N2CCc3ccccc3C2)c2ccccc2n1,n,63.7,n,n,n
O=c1c2cn[nH]c2nc(SCc2ccc3c(c2)OCCO3)n1-c1ccccc1,90,88,n,n,x
CN=C1SC(CC(=O)Nc2ccccc2F)C(=O)N1C (configuration not stated),n,n,n,n,n
O=C(CCc1ccc(S(=O)(=O)NC2CCCCC2)cc1)Nc1ccccc1,n,n,n,n,n
COC(=O)c1cccc(NC(=O)c2nn(C)c(=O)c3ccccc23)c1,n,55,n,n,n
CC(C)N(C(=O)CSc1nnc(-c2cc3ccccc3cc2O)n1Cc1ccco1)C(C)C,n,62,n,n,n
COc1ccc(C2C(C(=O)NCc3ccccc3)=C(C)Nc3ncnn32)cc1OC (configuration not stated),n,n,n,n,n
C=CCn1c(=O)/c(=C/c2ccc(Cl)cc2)s/c1=C(/C#N)c1nnc2n1CCCCC2,n,78,n,n,n
Cc1cc(-c2ccccc2)n2ncc(C#N)c2n1,n,n,n,n,n
Cc1nc2cccc(C(=O)NCc3ccccc3)c2o1,n,62,n,n,n
CCC(c1nnnn1C1CCCC1)N1CCN(c2ccccc2F)CC1 (configuration not stated),n,55.7,n,n,n
CC1(C)CC(=NO)CC(C)(C)N1,n,n,n,n,n
Cc1occc1-c1nnc(SCC(=O)Nc2ccccc2)n1C(C)c1ccccc1 (configuration not stated),88.7,96.0,n,n,n
C=CCOc1ccc(C2C(C#N)=C(N)N(Nc3ccccc3)C3=C2C(=O)CCC3)cc1OC (configuration not stated),n,70.2,n,n,n
COc1ccc(/C=C/C(=O)N(C(C)C)C(C)C)cc1Br,60,n,n,n,n
O=C(O)CSC1c2ccccc2C(=O)N1Cc1ccccc1 (configuration not stated),n,n,n,n,n
Cc1cc(NC(=O)C2CC(c3ccc(F)cc3)=NO2)no1 (configuration not stated),n,n,n,n,n
N#C/C(C(=O)NCc1ccco1)=C1/SC(Cc2ccc(F)cc2)C(=O)N1c1ccccc1 (configuration not stated),n,n,n,n,n
COC(=O)c1cccc(CSc2nnc(-c3ccco3)n2-c2ccccc2)c1,n,68,n,n,n
COc1ccc(OC)c(/C=C/C(=O)c2ccc(Cl)cc2)c1,n,n,n,n,n
CCC(C)COC(=O)C(C#N)c1nc2ccccc2nc1N1CCCCC1 (configuration not stated),n,66,n,n,n
CCCn1nc2cc(C(=O)NCc3ccc(OC(F)(F)F)cc3)ccc2c1OCC,n,63,n,n,n
COc1ccc(C)cc1NC(=O)C(=O)NCc1ccncc1,n,77.9,n,n,n
